# From the supplement of paper PMC8728848
# This is one part of a sample in which the strongest signals are shown more often than they occur.
# B1: Surfactant Protein D (Human); Neck + Carbohydrate Recognition Domain (NCRD) (Homo sapiens) (protein)
# chain: MLLFLLSALVLLTQPLGYLEAEMKTYSHRTMPSACTLVMCSSVESGLPGRDRDGREGPRGEKGDPGLPGAAGQAGMPGQAGPVGPKGDNGSVGEPGPKGDTGPSGPPGPPGVPGPAGREGALGKQGNIGPQGKPGPKGEAGPKGEVGAPGMQGSAGARGLAGPKGERGVPGERGVPGNTGAAGSAGAMGPQGSPGARGPPGLKGDKGIPGDKGAKGESGLPDVASLRQQVEALQGQVQHLQAAFSQYKKVELFPNGQSVGEKIFKTAQFVKPFTEAQLLCTQAGGQLASPRSAAENAALQQLVVAKNEAAFLSMTDSKTEGKFTYPTGESLVYSNWAPGEPNDDGGSEDCVEIFTNGKWNDRACGEKALVVCEF
# Experiments:
# Experiment in all cases: glycan array binding signal (z-score within array); higher = stronger binding
# Settings in all cases: glycan notation: IUPAC condensed, linker removed; mutation: R349A
# [1] = molecular target: Fuc(a1-2)Gal(b1-4)GlcNAc
# Summary of the method: (§1)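 Negative Z-scores can be read as non-binding. The Z-score is calculated within each array and then averaged across arrays of one protein sequence at different concentrations or buffers and across linkers. Arrays, 3228 in all, were curated from the Consortium for Functional Glycomics database and kept only where the protein sequence was available.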
# [2] = molecular target: Fuc(a1-2)Gal(b1-4)GlcNAc(b1-3)Gal(b1-4)GlcNAc
# Summary of the method: as §1
# [3] = molecular target: Fuc(a1-2)[GalNAc(b1-3)]Gal
# Summary of the method: as §1
# [4] = molecular target: Fuc(a1-3)[Gal(b1-4)]GlcNAc(b1-3)Gal(b1-3)[Fuc(a1-4)]GlcNAc
# Summary of the method: as §1
# [5] = molecular target: Gal(b1-3)GalNAc
# Summary of the method: as §1
# [6] = molecular target: Gal(b1-3)GalNAc(b1-4)[Neu5Ac(a2-3)]Gal(b1-4)Glc
# Summary of the method: as §1
# [7] = molecular target: Gal(b1-3)[Fuc(a1-4)]GlcNAc(b1-3)Gal(b1-4)GlcNAc
# Summary of the method: as §1
# [8] = molecular target: Gal(b1-4)GlcNAc(b1-3)[GlcNAc(b1-6)]Gal(b1-4)GlcNAc
# Summary of the method: as §1
# [9] = molecular target: Gal3S(b1-4)Glc
# Summary of the method: as §1
# [10] = molecular target: Gal3S6S(b1-4)GlcNAc
# Summary of the method: as §1
# [11] = molecular target: Gal3S6S(b1-4)GlcNAc6S
# Summary of the method: as §1
# [12] = molecular target: Gal6S(b1-4)Glc6S
# Summary of the method: as §1
# [13] = molecular target: GlcNAc(b1-2)Man(a1-3)[GlcNAc(b1-2)Man(a1-6)]Man(b1-4)GlcNAc(b1-4)GlcNAc
# Summary of the method: as §1
# [14] = molecular target: GlcNAc(b1-3)Gal
# Summary of the method: as §1
# [15] = molecular target: GlcNAc(b1-4)GlcNAc(b1-4)GlcNAc
# Summary of the method: as §1
# [16] = molecular target: GlcNAc(b1-4)GlcNAc(b1-4)GlcNAc(b1-4)GlcNAc(b1-4)GlcNAc
# Summary of the method: as §1
# [17] = molecular target: GlcNAc(b1-4)[GlcNAc(b1-6)]GalNAc
# Summary of the method: as §1
# [18] = molecular target: Man(a1-2)Man(a1-2)Man(a1-6)[Man(a1-3)]Man
# Summary of the method: as §1
# [19] = molecular target: Man(a1-2)Man(a1-3)Man
# Summary of the method: as §1
# [20] = molecular target: Man(a1-2)Man(a1-3)[Man(a1-2)Man(a1-6)]Man(a1-6)[Man(a1-2)Man(a1-2)Man(a1-3)]Man
# Summary of the method: as §1
# [21] = molecular target: Man(a1-3)[Man(a1-6)]Man(a1-6)[Man(a1-2)Man(a1-3)]Man(b1-4)GlcNAc(b1-4)GlcNAc
# Summary of the method: as §1
# [22] = molecular target: Neu5Ac(a2-3)Gal(b1-4)GlcNAc(b1-2)Man(a1-3)[GlcNAc(b1-2)Man(b1-4)GlcNAc(b1-2)Man(a1-6)]Man(b1-4)GlcNAc(b1-4)GlcNAc
# Summary of the method: as §1
# [23] = molecular target: Neu5Ac(a2-3)Gal(b1-4)[Fuc(a1-3)]GlcNAc(b1-3)Gal(b1-4)[Fuc(a1-3)]GlcNAc(b1-3)Gal(b1-4)[Fuc(a1-3)]GlcNAc
# Summary of the method: as §1
# [24] = molecular target: Neu5Ac(a2-6)GalNAc
# Summary of the method: as §1
# [25] = molecular target: Neu5Ac(a2-8)Neu5Ac(a2-8)Neu5Ac(a2-3)[GalNAc(b1-4)]Gal(b1-4)Glc
# Summary of the method: as §1
binder,measurement,setting,value
B1,glycan array binding signal (z-score),[1],-0.584
same,glycan array binding signal (z-score),[2],-0.301
same,glycan array binding signal (z-score),[3],-0.782
same,glycan array binding signal (z-score),[4],-0.667
same,glycan array binding signal (z-score),[5],-0.459
same,glycan array binding signal (z-score),[6],0.216
same,glycan array binding signal (z-score),[7],0.257
same,glycan array binding signal (z-score),[8],-0.419
same,glycan array binding signal (z-score),[9],0.892
same,glycan array binding signal (z-score),[10],2.25
same,glycan array binding signal (z-score),[11],3.32
same,glycan array binding signal (z-score),[12],3.96
same,glycan array binding signal (z-score),[13],-0.653
same,glycan array binding signal (z-score),[14],-0.71
same,glycan array binding signal (z-score),[15],3.19
same,glycan array binding signal (z-score),[16],0.258
same,glycan array binding signal (z-score),[17],-0.577
same,glycan array binding signal (z-score),[18],-0.532
same,glycan array binding signal (z-score),[19],0.578
same,glycan array binding signal (z-score),[20],4.48
same,glycan array binding signal (z-score),[21],7.39
same,glycan array binding signal (z-score),[22],0.008
same,glycan array binding signal (z-score),[23],-0.593
same,glycan array binding signal (z-score),[24],0.373
same,glycan array binding signal (z-score),[25],-0.579
